Source: PubChem BioAssay (The Scripps Research Institute Molecular Screening Center)
MITF inh: inhibitors of human MITF | O75030 | AlphaScreen MITF homodimerization, bead proximity signal | inhibition, % at 2.6 µM | 0.91% of 650,000 active; in the data active means inhibition above about 50%;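 further: 0% = vehicle wells with protein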
TEAD-YAP inh: TEAD-YAP interaction inhibition; HEK-TIYL cells, TEAD-Gal4/YAP UAS-luciferase luminescence; inhibition, % at 9.12 µM; 1.4% of 640,000 active; AID 1259422; in the data active means inhibition above about 32%;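 further: 0% = median of test compound wells and 100% = reference inhibitor wells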
GPR151 ag: human GPR151 activation | Q8TDV0 | PathHunter beta-arrestin GPR151 cells, luminescence | activation, % at 11.2 µM | 1% of 650,000 active; in the data active means activation above about 4.9%;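 further: 0% = median of compound wells and 100% = cells with positive control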
FBW7 activator: activators of human E3 ligase FBW7; normalized activity (activation), % at 26.1 µM; 0.13% of 650,000 active; Q969H0; AlphaScreen FBW7–phospho-cyclin E peptide binding, activator screen; in the data active means normalized activity above about 1.9%;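 further: purified mutant Fbw7 with reduced substrate affinity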
Target sequence (Q969H0 whole entry, looked up): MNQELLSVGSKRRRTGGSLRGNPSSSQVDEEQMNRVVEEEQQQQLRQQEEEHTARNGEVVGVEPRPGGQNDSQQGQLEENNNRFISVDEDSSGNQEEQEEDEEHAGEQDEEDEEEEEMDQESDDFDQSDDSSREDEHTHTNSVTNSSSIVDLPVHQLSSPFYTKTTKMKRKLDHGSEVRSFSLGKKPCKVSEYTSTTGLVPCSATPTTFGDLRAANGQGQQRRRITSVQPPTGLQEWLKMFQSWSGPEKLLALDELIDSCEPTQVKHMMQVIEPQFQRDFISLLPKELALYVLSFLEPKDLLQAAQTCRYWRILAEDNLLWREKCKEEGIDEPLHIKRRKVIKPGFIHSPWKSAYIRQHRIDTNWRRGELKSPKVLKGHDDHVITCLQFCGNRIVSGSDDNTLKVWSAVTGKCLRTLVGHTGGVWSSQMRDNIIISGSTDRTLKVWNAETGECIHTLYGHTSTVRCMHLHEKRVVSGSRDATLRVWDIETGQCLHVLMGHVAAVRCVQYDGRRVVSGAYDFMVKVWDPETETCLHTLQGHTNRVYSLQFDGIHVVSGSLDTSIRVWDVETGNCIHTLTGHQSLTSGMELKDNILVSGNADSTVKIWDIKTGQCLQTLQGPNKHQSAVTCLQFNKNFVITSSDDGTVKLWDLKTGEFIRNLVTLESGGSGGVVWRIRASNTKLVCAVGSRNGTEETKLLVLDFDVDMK
GPR151 confirm: human GPR151 activation, confirmation screen. AID 1508609. 6,700 tested, under 10 active. shares compounds with GPR151 ag. GPR151 PathHunter beta-arrestin cells, luminescence, 90 min; % of EA-reagent control over plate median. activation, % at 11.2 µM;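 active means mean percent activation across replicates above the confirmation screen cutoff of 4.91%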
GPR119 counter: activates human GPR119 in a GPR151 counter-screen; shares compounds with GPR151 ag; GPR119 PathHunter beta-arrestin cells, luminescence, 90 min; 0 = compound-well median, 100 = enzyme-acceptor control; activation, % at 11.2 µM; 0.3% of 6,700 active;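 active means mean percent activation in the counterscreen above 29.09%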;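 further: counterscreen on off-target GPR119 to flag nonselective hits from the GPR151 activator screen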
The depositor's hits bear a star; · = no result given; ! = not active in a repeat. This is a sample that favours compounds with a hit; in the whole collection about 3.5% have one here.

SMILES | MITF inh | TEAD-YAP inh | GPR151 ag | FBW7 activator | GPR151 confirm | GPR119 counter
COCc1cc(C)nc2sc3c(=O)n(-c4ccc(C(C)=O)cc4)nnc3c12 | 0 | -3 | 5.5* | 0 | 0 | 5
O=C(NC1CCCCC1)c1cccc(N2CCCC2=O)c1 | 3 | 14 | 0 | 0 | · | ·
C[C@H](O)[C@H]1NC(=O)[C@H]2CN(C(=O)c3ccc4ccccc4c3)CCN2C1=O | -2 | 6 | 6.2* | 0 | 1 | 13
OC1CCN(c2cc(-c3ccccc3)nc(-c3cccnc3)n2)CC1 | 12 | 8 | -1 | 0 | · | ·
Cc1ccc(NC(=O)CN2CCC(C(=O)NCc3ccccn3)CC2)cc1 | 4 | -2 | 0 | 0 | · | ·
COc1ccccc1OCC(=O)Nc1nc(-c2cccs2)c(NC(C)=O)s1 | 3 | 11 | 14* | 0 | 1 | 11
Cc1ccc(-n2nc3c(c2NC(=O)c2cccc(F)c2)CS(=O)C3)c(C)c1 (stereo not drawn) | 0 | -10 | 5.9* | 0 | 2 | 2
O=C(NCCCO)c1cccc([N+](=O)[O-])c1 | 1 | -1 | 5.1* | 0 | 0 | 6
COc1ccc(N2CCN(CC(O)COc3ccccc3C(C)=O)CC2)cc1 (stereo not drawn) | 15 | 9 | 5.9* | 0 | 0 | 8
Cc1ccc(/C=C/C(=O)Nc2sccc2C(N)=O)o1 | 5 | -42 | -4 | 1 | · | ·
COc1cc(Nc2nc(Nc3ccc4c(c3)OCO4)c3ncn(Cc4ccc(C(F)(F)F)cc4)c3n2)cc(OC)c1OC | 0 | -5 | 5.5* | 0 | 0 | -1
NC(=O)c1cc(F)ccc1Nc1ccnc(Nc2ccc(N3CCOCC3)cc2)c1 | 17 | 18 | 4 | 0 | · | ·
COc1ccc(-c2oc3ncn4nc(-c5cccc6ccccc56)nc4c3c2-c2ccc(OC)cc2)cc1 | -1 | 4 | 5.3* | 0 | 0 | 11
O=C(Nc1ccc(N2CCC(NCc3ccco3)CC2)cc1)c1cccc(Cl)c1 | 2 | -24 | 1 | 0 | · | ·
Cc1ccc(-c2ccccc2)n1-c1cccc2ccccc12 | 3 | 7 | 0 | 0 | · | ·
O=C(NCc1ccc2c(c1)OCO2)c1ccc(-n2c(=S)[nH]c3ccccc3c2=O)cc1 | 1 | -7 | -1 | 1 | · | ·
Cc1ccc(/C=C/S(=O)(=O)NCCn2cnc(-c3ccccc3)cc2=O)cc1 | 8 | 1 | -1 | 0 | · | ·
Cc1ccc(C2/C(=C(/O)c3ccc(Cl)cc3)C(=O)C(=O)N2CCN2CCOCC2)o1 (stereo not drawn) | 2 | 4 | -1 | 0 | · | ·
CCOc1ccc(-c2cc(=O)c3ccc(NC(=O)c4ccncc4)cc3o2)cc1 | 0 | -9 | 1 | 0 | · | ·
CC(C)C(=O)Nc1cccc(C(=O)N2CCCc3ccccc32)c1 | 18 | 10 | 6.5* | 0 | 1 | -1
Nc1ccc(NS(=O)(=O)c2ccc3c(c2)OCCCO3)cc1 | 18 | 0 | 6.5* | 0 | -1 | 0
Cc1ccc(-c2cn3ccc4ccccc4c3n2)cc1 | -10 | -36 | -4 | 1 | · | ·
O=C(COc1ccccc1[N+](=O)[O-])Nc1cccc(Cl)c1N1CCOCC1 | -2 | 13 | 5.0* | 0 | -1 | -3
O=C(COC(=O)c1ccc([N+](=O)[O-])o1)Nc1ccccc1OC(F)F | 8 | 6 | 0 | 0 | · | ·
S=C(Nc1ccc2c(c1)OCO2)Nc1cnccn1 | 9 | -25 | 5.6* | 0 | 1 | 0
SMILES | MITF inh | TEAD-YAP inh | GPR151 ag | FBW7 activator | GPR151 confirm | GPR119 counter
C#CCN(C)C(=O)c1cnc2scc(-c3ccc(OC)cc3)n2c1=O | 14 | -6 | 0 | 0 | · | ·
Oc1ccc(CCNc2nc(NCc3ccc4c(c3)OCO4)nc3c2ncn3C2CCCCC2)cc1 | 12 | 0 | 17* | 0 | 0 | -2
Cc1cccc(NC(=O)N2CCC(NC(=O)C3CCCCC3)CC2)c1 | -9 | -4 | 5.9* | 0 | 1 | 2
O=c1c(-c2ccccc2Cl)c(C(F)(F)F)oc2c(CN3CCCCC3)c(O)ccc12 | 5 | 9 | 0 | 0 | · | ·
CC(=O)N1N=C(c2ccccc2)CC1c1cn(-c2ccccc2)nc1-c1ccc(C)cc1 (stereo not drawn) | 8 | -6 | 6.0* | 0 | 0 | -6
C=CCOc1ccc(/C=N/NC(=O)CSc2nc(C)cc(C)n2)cc1OCC | 12 | 4 | 12* | 0 | 1 | 4
Cc1sc2ncnc(NCc3ccccc3)c2c1C | 2 | 24 | 1 | 0 | · | ·
COc1ccc(-c2c(C#N)c(SCC(=O)Nc3cc(OC)c(Cl)cc3OC)nc(C)c2C(=O)Nc2ccccc2)cc1 | 4 | -2 | 0 | 0 | · | ·
Cc1ccc(C(=O)N/N=C/c2ccc3c(c2)OCO3)cc1 | 10 | 11 | 2 | 0 | · | ·
O=C(Oc1ccc(-c2ccccc2)cc1)N1CCOCC1 | -2 | -40 | 5.8* | 0 | 0 | -11
COc1ccc(-c2cnnn2-c2ccc(NC(=O)c3cccc(F)c3)cc2)cc1OC | 2 | 11 | -1 | 0 | · | ·
Nc1nnc(-c2ccc(C(=O)O)cc2)s1 | 5 | -5 | 7.6* | 0 | 1 | 0
O=C(Nc1nc2ccccc2[nH]1)c1ccc(Br)cc1 | 21 | 25 | 8.0* | 0 | -4 | -18
O=C(Cn1c(=O)[nH]c2ccsc2c1=O)NC1CCCCC1 | 7 | -5 | 5.3* | 1 | 0 | 2
CCOC(=O)c1ccc(NC(=O)CCSc2ccc(C)cc2)cc1 | 19 | -2 | 0 | 0 | · | ·
CCOC(=O)c1c(NC(=O)c2cccs2)sc(C(=O)Nc2ccc(OC)cc2OC)c1C | -1 | -4 | 5.2* | 0 | 1 | 4
O=C(CCC1(Cc2ccsc2)CCC(=O)N1)NCc1cc(-c2ccccc2)on1 (stereo not drawn) | -19 | 9 | -2 | 0 | · | ·
CCCC(=O)Nc1sc(C)c(CC)c1C(=O)OCC | -4 | 8 | 13* | 0 | 0 | -8
CC1CCC(C(C)C)C(OC(=O)CSc2cccc[n+]2[O-])C1 (stereo not drawn) | -10 | -13 | 4.9* | 0 | -1 | -5
O=C(CN(c1cccc(Cl)c1)S(=O)(=O)c1ccc(Cl)cc1)N1CCOCC1 | -3 | 2 | 9.1* | 0 | 0 | -7
CCCCN(CC)C(=O)c1ccccc1OC(C)=O | 13 | 6 | -2 | 0 | · | ·
CC1CCCN(S(=O)(=O)c2cccs2)C1 (stereo not drawn) | 2 | 2 | 10* | 0 | 0 | 8
O=C(CCCn1c(=O)[nH]c2ccccc2c1=O)N1CCN(c2ccc(Cl)cc2)CC1 | 13 | 3 | 5.5* | 1 | 0 | -1
